According to PubChem BioAssay (NCATS):
Results filed as inconclusive are left out. A call without a number means that no potency is given here. A number with no mark means an inactive call. Calls of active or inactive are those of the source. Calls follow the shape of the dose curve; as a rule, active = well fitted inhibition curve with a large enough effect; inconclusive = small, poorly fitted or top-dose-only effect; inactive = flat fitted curve, though single readings scatter.

Target: Aldehyde dehydrogenase, mitochondrial (Homo sapiens) (UniProt P05091)
Experiment: qHTS for Inhibitors of the Aldehyde Dehydrogenase Family (ALDH2) Primary screen (AID 2061308); also: nearly all actives have a fitted effect of over 55% in size
Details: ALDH2 enzyme inhibition qHTS, 1536-well; series mostly up to 56 µM

SMILES | Potency | activity change, negative = inhibition
FC(F)(F)c1ccccc1-c1nc(NCc2ccc(C3CCCCC3)cc2)c2ccccc2n1 | inactive | 
O=C1CCc2cc([S+](=O)([O-])NC3CCOCC3)ccc2N1 | inactive | 
O=C(Nc1cccc(C(F)(F)F)c1)c1cccs1 | inactive | 
COc1ccnc(NC(=S)N2CCN(c3ncc(C(F)(F)F)cc3Cl)CC2)c1 | inactive | 
COc1cccc(Cn2ncc3c4sc(C)cc4n(C)c3c2=O)c1 | inactive | 
Clc1ccccc1-c1ccc2ncnc(NCc3cccs3)c2c1 | inactive | 
Cc1cc(C)n2ncc(C(=O)NCc3ccco3)c2n1 | inactive | 
Cc1ccc(S(=O)(=O)n2cc(C(=O)Nc3ccc(-c4ccccc4)cc3)c3ccccc32)cc1 | inactive | 
CC(=O)O[C@@H]1C[C@]2(C)[C@@]3(CCC4[C@@]5(C)CC[C@H](O[C@@H]6O[C@H](C(=O)O)[C@@H](O)[C@H](O[C@@H]7O[C@H](CO)[C@H](O)[C@H](O)[C@H]7O[C@@H]7O[C@@H](C)[C@H](O)[C@@H](O)[C@H]7O[C@@H]7OC[C@](O)(CO)[C@H]7O)[C@H]6O[C@@H]6O[C@H](CO)[C@H](O)[C@H](O)[C@H]6O)C(C)(C)C5CC[C@]42C)O[C@@H](O)[C@]12C3CC(C)(C)[C@@H](OC(=O)/C=C/c1ccc(O)c(O)c1)[C@@H]2OC(=O)/C=C/c1ccccc1 (some centres not stated) |  | 3.11% [at 11.2 µM]
Cc1cc2c(s1)c1cnn(Cc3cc(F)cc(F)c3)c(=O)c1n2C | inactive | 
O=S1(=O)N=C(OCc2ccccc2)c2ccccc21 | inactive | 
Cc1cc(N[S+](=O)([O-])c2ccc(NC(=O)Cc3ccc(C(F)(F)F)c(F)c3)cc2)no1 | inactive | 
